GDH-TPI counter-1 – GDH-TPI coupled enzyme inhibition counter-screen; GDH-TPI coupled enzyme counterscreen, NADH absorbance; inhibition, % at 4.8 µM; 360,000 tested, 1.2% active; in the data active = inhibition above about 30%;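 note: 0% = DMSO wells and 100% = wells lacking the enzyme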
Rv3671c protease – Rv3671c (M. tuberculosis) protease inhibition; 320,000 tested, 0.048% active; inhibition, % at 5.96 µM; P9WHR9; in the data active = inhibition above about 38%;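 note: extracellular domain of Rv3671c used as enzyme; 0% = enzyme with DMSO and 100% = no enzyme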
Target sequence (P9WHR9 whole entry, looked up, the tested form may be a part): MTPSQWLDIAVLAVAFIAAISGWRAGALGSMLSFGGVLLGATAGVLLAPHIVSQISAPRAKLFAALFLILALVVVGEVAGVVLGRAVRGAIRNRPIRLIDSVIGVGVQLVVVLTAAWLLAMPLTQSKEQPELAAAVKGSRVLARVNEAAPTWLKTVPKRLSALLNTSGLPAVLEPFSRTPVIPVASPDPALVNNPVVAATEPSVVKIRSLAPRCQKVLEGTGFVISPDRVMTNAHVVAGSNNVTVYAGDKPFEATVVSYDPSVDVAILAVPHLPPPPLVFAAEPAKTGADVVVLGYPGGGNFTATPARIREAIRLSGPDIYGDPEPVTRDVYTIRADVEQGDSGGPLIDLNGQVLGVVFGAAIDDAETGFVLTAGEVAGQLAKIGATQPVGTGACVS
BioA inh – inhibitors of Mycobacterium tuberculosis BioA enzyme. purified M. tuberculosis BioA enzyme, plate reader. inhibition, % at 9.99 µM. 360,000 tested, 0.096% active. AID 602481; in the data active = inhibition above about 40%
Mtb FBA inh – inhibitors of M. tuberculosis fructose-bisphosphate aldolase; P9WQA3; purified M. tuberculosis FBA, fluorescence read-out; inhibition, % at 1 µM; 360,000 tested, 2.3% active; AID 588726;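 note: 0% = vehicle and 100% = reference inhibitor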
FadD28 binding – M. tuberculosis FadD28 bisubstrate binding inhibition; inhibition, % at 12.5 µM; FadD28 bisubstrate probe binding, fluorescence polarization; 360,000 tested, 0.22% active; AID 588549; in the data active = inhibition above about 8.5%, passing the limit was not always enough
Mtb FBA confirm – Mtb FBA inhibition, confirmed. shares compounds with Mtb FBA inh. purified M. tuberculosis FBA, fluorescence read-out. inhibition, % at 1 µM. 5,600 tested, 78% active;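 note: 0% = vehicle wells and 100% = reference inhibitor wells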
GDH-TPI counter-2 – inhibits GDH-TPI coupling enzymes, flagging Mtb FBA hits; shares compounds with Mtb FBA inh; GDH-TPI coupled enzyme counterscreen, fluorescence; inhibition, % at 1 µM; 5,600 tested, 81% active; in the data active = inhibition above about 10%
* marks the source's active call; other numbers are inactive results; . = no result shown; + = active, no number. Compounds with a hit are over-represented: about 3% of the library has one in this group of screens. Cut-off read from the data, not from the text of the source, unless noted: active = inhibition above about 27%; inactive = the rest.

SMILES | GDH-TPI counter-1 | Rv3671c protease | BioA inh | Mtb FBA inh | FadD28 binding | Mtb FBA confirm | GDH-TPI counter-2
CN1C(=O)c2cc(NC(=O)c3ccc(F)c(F)c3)ccc2OC[C@H]2O[C@H](CC(=O)N3CCCCC3)CC[C@H]21 | . | . | 6.7 | . | . | . | .
COc1ccc(-c2ccc3c(=O)cc(-c4ccsc4)oc3c2)cn1 | 15.0 | -38.6 | -3.8 | 47.9* | 0.8 | 9.7 | 1.1
CN(C)CCNC(=O)c1c(NC(=O)c2ccccc2)sc2c1CCCC2 | 22.1 | -1.9 | 0.7 | 40.4* | -5.0 | 113.9* | 108.8*
CN1C(=O)[C@H]2[C@@H](C3CC3)N3C(=O)CN(Cc4ccccn4)C(=O)[C@@]3(Cc3ccccc3)[C@H]2C1=O | -2.2 | -1.8 | -4.2 | 67.8* | -3.6 | 70.4* | 57.0*
C[C@@H]1CN([C@H](C)CO)C(=O)c2cc(NS(C)(=O)=O)ccc2O[C@@H](C)CCCCO[C@H]1CN(C)C(=O)NC1CCCCC1 | . | . | -1.6 | . | . | . | .
C/C=C(/C)C(=O)OC1c2c(ccc3ccc(=O)oc23)OC(C)(C)C1OC(C)=O (stereo unspecified) | 14.3 | -2.4 | 2.4 | 15.3 | 0.0 | . | .
CCCNC(=O)C[C@@H]1CC[C@H]2[C@@H](COc3ccc(NC(=O)c4ccccc4)cc3C(=O)N2C)O1 | . | . | -0.8 | . | . | . | .
O=c1ccc2ccc(OCCOc3cccc(Cl)c3)cc2o1 | 11.3 | -5.1 | 1.8 | 49.4* | -2.8 | 173.1* | 157.2*
O=c1cc(C(F)(F)F)[nH]c2ccc(OC(F)(F)F)cc12 | 10.0 | -3.1 | 3.1 | 25.7 | -0.2 | . | .
CO[C@@H]1CN(C)C(=O)c2ccc(NS(=O)(=O)c3cccc(F)c3)cc2OC[C@H](C)NC[C@@H]1C | . | . | -0.8 | . | . | . | .
CCc1cc2c(CN(C)Cc3ccccc3F)cc(=O)oc2cc1O | 6.0 | -18.0 | 1.2 | 57.6* | -6.2 | + | +
COCCCn1c(C(=O)NC2CCCCC2C)cc2c(=O)n3cccc(C)c3nc21 (stereo unspecified) | -3.9 | -5.9 | -1.2 | 4.7 | -1.6 | . | .
CCOP(=O)(OCC)c1nc(-c2ccc(F)cc2)oc1NCc1ccccc1 | 2.7 | -0.9 | . | 76.8* | -2.9 | 45.8* | 28.9*
CO[C@H]1CC[C@@H]2CCN(C)C(=O)[C@H](C)[C@@H](OC)CN(C)C(=O)c3cccc(C#N)c3OC[C@@H]1O2 | . | . | -0.7 | . | . | . | .
CC(=O)c1cccc(NC(=S)Nc2cccc3ccccc23)c1 | 8.1 | -4.6 | -0.9 | 41.9* | -2.4 | 62.8* | 32.9*
CCN1[C@H](C(=O)N2CCN(C)CC2)[C@@H](CO)[C@@H]2Cn3c(ccc(-c4ccccc4)c3=O)[C@@H]21 | . | . | -0.9 | . | . | . | .
COc1ccc(/C=C/c2c(-c3ccc(OC)cc3)sc3ccc(N4CCOCC4)cc23)cc1 | 23.1 | -0.4 | -1.4 | 4.4 | -3.1 | . | .
Cc1oc2c(c(C)cc3oc(=O)c(CC(=O)NCC(=O)NCC(=O)O)c(C)c32)c1C | 4.6 | -15.2 | . | 23.7 | -0.3 | . | .
COc1cc(/C=N/Nc2nc3ccccc3[nH]2)cc(OC)c1O | 22.9 | 21.1 | . | -4.6 | -0.3 | . | .
Cc1ccc(S(=O)(=O)N(C)C[C@@H]2Oc3ccc(NC(=O)Cn4cnnn4)cc3C(=O)N([C@H](C)CO)C[C@H]2C)cc1 | . | . | 4.3 | . | . | . | .
COc1ccc(C2NC(=O)NC3=C2C(=O)CCC3)cc1 (stereo unspecified) | -2.4 | 0.2 | 0.3 | -0.3 | -3.5 | . | .
O=C(OCC(=O)N1CCCc2ccccc21)c1ccccc1NCCO | -9.3 | 2.1 | 0.3 | 99.4* | -2.3 | 148.0* | 140.0*
CCOc1cc(/C=C(/C#N)c2nc3ccccc3[nH]2)ccc1OCc1ccc(C(=O)O)o1 | 21.6 | -10.7 | 10.8 | 2.1 | -12.2 | . | .
C[C@@H]1CN([C@H](C)CO)C(=O)c2cc(C#CC3CC3)cnc2O[C@H]1CN(C)C(=O)c1ccc(F)cc1 | . | . | -2.4 | . | . | . | .
CCOC(=O)c1cc2c(=O)n3ccccc3nc2n(CCCOC)c1=NC(=O)c1cccnc1 | . | 4.5 | . | . | . | . | .
COc1ccc(N2C(=O)c3ccccc3NC2c2ccc(NC(C)=O)cc2)c(OC)c1 (stereo unspecified) | 4.5 | -1.8 | -2.4 | 42.3* | 0.3 | 91.1* | 63.8*
Cc1cc(OCC(=O)Nc2ccc(Br)cc2)cc2c1C(=O)CC(C)(C)O2 | -3.7 | -31.8 | -2.2 | 0.6 | -2.4 | . | .
O=C(O)/C=C\c1cn(-c2ccccc2)nc1-c1cc2ccccc2o1 | 4.8 | -11.1 | . | 76.5* | -12.2 | 124.0* | 101.0*

Compound activity as filed in PubChem.
